Source: PubChem BioAssay (NCATS)
Results filed as inconclusive are left out. A call without a number means that no potency is given here. Active and inactive are the calls of the source. Calls follow the shape of the dose curve; as a rule, active = well fitted cell-killing curve with a large enough effect; inconclusive = small, poorly fitted or top-dose-only effect, or effect the other way; inactive = no such curve, though single readings can be large or run the other way.

Assay: Viability qHTS for spleen associated tyrosine kinase inhibitor (SYKi) drug resistant MV4-11 cells (AID 1963824); also: nearly all actives have a fitted effect of over 35% in size
Conditions: SYKi-resistant MV4-11 viability, CellTiter-Glo, 72 h; series mostly up to 45 µM
Summary of the method: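 CellTiter-Glo luminescence, read 10 min after reagent addition, reports viability after a 72 hr compound exposure. Cells are an MV4-11 line made resistant to SYK inhibition, seeded at 500 per well onto compound-containing plates.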
Potency is read from the fitted curve at half-maximal effect.

Structure (SMILES) | Potency | viability, % of control
C=C1CCC2C(C)(C(=O)OC)CCCC2(C)C1CCC(C)CC(=O)O (stereo not drawn) | inactive | –
CC(C)=CCc1cc(C(O)C2NC(=O)CNC(=O)C(Cc3c[nH]c4ccccc34)NC(=O)C3CCCN3C(=O)CNC(=O)C(C(C)C)NC(=O)CNC2=O)ccc1O (stereo not drawn) | – | 92.7% [at 9.25 µM] (inactive)
Cc1ccc(C(=O)N(CCCN)C(c2oc3cc(Cl)ccc3c(=O)c2Cc2ccccc2)C(C)C)cc1 (stereo not drawn) | inactive | –
C/C=C(/COC(=O)/C(C)=C/C)C(=O)OC(CC)c1ccc(OC)c(OC)c1 (stereo not drawn) | inactive | –
CCN(CCN(C)C)C(=O)CNCc1cc(C(N)=O)ccn1 | inactive | –
C=C1C(=O)O[C@@H]2[C@H]1[C@H](O)C[C@]1(C)[C@@H](O)CC=C(C)[C@@H]21 | 4.11 µM (active) | –
C[C@@H]1O[C@@H](O[C@H]2[C@H](OC(=O)[C@]34CCC(C)(C)C[C@H]3C3=CCC5[C@@]6(C)CC[C@H](O[C@@H]7O[C@H](C(=O)O)[C@@H](O)[C@H](O)[C@H]7O[C@@H]7O[C@H](CO)[C@H](O)[C@H](O)[C@H]7O)[C@@](C)(C=O)C6CC[C@@]5(C)[C@]3(C)C[C@H]4O)O[C@H](C)[C@H](O[C@@H]3O[C@H](C)[C@H](O)[C@H](O)[C@H]3O)[C@@H]2O)[C@H](O)[C@H](O)[C@H]1O[C@@H]1OC[C@@H](O)[C@H](O[C@@H]2O[C@H](CO)[C@@H](O)[C@H](O)[C@H]2O)[C@H]1O (stereo partly drawn) | – | 5.67% [at 4.97 µM] (inactive)
COc1cc2c(cc1OC)CN(C(=O)/C=C/c1c(-c3ccccc3)n(C)c3ncccc13)CC2 | 3.66 µM (active) | –
